Rows were chosen to be rich in hits. Some 4.2% of all compounds tested hit in one or more screens of this group.
CCHF vOTU inh – CCHFV vOTU protease inhibition; Pep-AMC fluorescence; inhibition, % at 11.5 µM; hit rate 0.55% among 370,000; also: 0% = vehicle wells with enzyme and 100% = no enzyme wells
Mtb bLac sens – beta-lactam sensitization of Mtb H37Rv; M. tuberculosis H37Rv growth with meropenem, percent inhibition; inhibition, % at 25 µM; hit rate 0.27% among 330,000; AID 434955; call rule not given here;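 also: growth measured after seven days incubation then overnight dye step; 0% = bacteria only wells and 100% = bacteria with antibiotic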
RecA intein inh – Mtb RecA intein splicing inhibition | P9WHJ3 | cell-free RecA intein splicing, fluorescence | inhibition, % (concentration not given with the values) | hit rate 0.75% among 290,000 | AID 2221; in the data active = inhibition above about 30%;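 also: 0% = vehicle wells and 100% = reference inhibitor control wells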
Target sequence (P9WHJ3 whole entry, looked up): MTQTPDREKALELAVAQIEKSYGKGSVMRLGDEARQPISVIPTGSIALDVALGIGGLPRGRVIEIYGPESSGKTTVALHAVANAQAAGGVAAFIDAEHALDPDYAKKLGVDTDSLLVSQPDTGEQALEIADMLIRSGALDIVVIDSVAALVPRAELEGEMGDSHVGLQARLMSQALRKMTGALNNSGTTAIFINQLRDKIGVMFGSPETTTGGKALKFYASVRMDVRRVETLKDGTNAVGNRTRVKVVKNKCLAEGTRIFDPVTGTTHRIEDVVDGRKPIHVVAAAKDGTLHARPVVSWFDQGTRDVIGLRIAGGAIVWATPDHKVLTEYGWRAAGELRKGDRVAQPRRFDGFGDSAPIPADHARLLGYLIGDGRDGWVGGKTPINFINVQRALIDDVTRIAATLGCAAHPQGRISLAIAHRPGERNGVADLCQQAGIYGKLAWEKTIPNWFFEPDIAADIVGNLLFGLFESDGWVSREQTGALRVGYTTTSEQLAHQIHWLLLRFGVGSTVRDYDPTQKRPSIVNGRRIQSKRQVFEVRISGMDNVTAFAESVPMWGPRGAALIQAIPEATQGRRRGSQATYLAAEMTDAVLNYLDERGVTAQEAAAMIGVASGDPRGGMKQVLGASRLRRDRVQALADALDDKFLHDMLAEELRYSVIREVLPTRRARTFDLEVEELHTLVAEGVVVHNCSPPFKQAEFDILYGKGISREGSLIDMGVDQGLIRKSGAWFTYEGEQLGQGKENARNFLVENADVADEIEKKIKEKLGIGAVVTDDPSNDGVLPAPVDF
GDH-TPI inh – inhibits GDH-TPI coupling enzymes, artifact for Mtb FBA screen. GDH-TPI coupled enzyme counterscreen, NADH absorbance. inhibition, % at 4.8 µM. hit rate 1.2% among 360,000. AID 588335;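 also: 0% = DMSO wells and 100% = wells lacking the enzyme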
Mtb FBA inh – inhibitors of M. tuberculosis fructose-bisphosphate aldolase; P9WQA3; purified M. tuberculosis FBA, fluorescence read-out; AID 588726; hit rate 2.3% among 360,000; inhibition, % at 1 µM; in the data active = inhibition above about 27%;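 also: 0% = vehicle and 100% = reference inhibitor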
GFP chromophore – counter-screen: blocks GFP chromophore formation. shares compounds with RecA intein inh. cell-free GFP chromophore formation, fluorescence. EC50, µM. hit rate 83% among 2,100; call rule not given here
An asterisk follows results filed as active; nt = not tested or not shown; ! = not confirmed by another sample. Rule as the data show it, unless noted: active = inhibition above about 30%; inactive = the rest.

SMILES	CCHF vOTU inh	Mtb bLac sens	RecA intein inh	GDH-TPI inh	Mtb FBA inh	GFP chromophore
Cc1nc2ccccn2c1C(=O)N/N=C/c1ccccc1Cl	1	0	14	22	-2	nt
CCC(=O)N/N=C(\C)CC(=O)Nc1cccc([N+](=O)[O-])c1	10	2	76*	2	2	29*
CC(C)c1nnc(NC(=O)c2nc(S(=O)(=O)Cc3ccccc3)ncc2Cl)s1	12	5	79*	3	-2	>38
COC(=O)[C@]12C[C@H](CC(=O)NCCc3ccccc3OC)C(=O)N(Cc3ccc4c(c3)OCO4)C1=C[C@H](COCc1ccccc1)O[C@@H]2C	6	nt	nt	nt	nt	nt
CCN(CC)CCOc1ccc(/C(=C(/Cl)c2ccccc2)c2ccccc2)cc1	11	100	32*!	4	3	20*
Cc1[nH]nc2c1C1(CCC(c3ccccc3)CC1)C(C#N)=C(N)O2 (stereo not given)	-8	-1	77*	4	-1	25*
CCOc1cc(CNc2ccc(O)cc2)ccc1OCc1ccc(Cl)cc1Cl	nt	72	40*	-4	-3	>38
O=C(c1c[nH]c(C(=O)C(Cl)(Cl)Cl)c1)c1ccccc1Br	-5	4	51*	8	4	26*
COc1cccc(N2CCN(C(=O)c3cc4c(s3)-c3ccccc3OC4)CC2)c1	-7	1	6	9	5	nt
CCOc1ccc(-c2cnc3cccnn23)cc1	-6	nt	nt	16	9	nt
O=C(NCc1ccccc1)OCCN1C(=O)CCC12CCC(c1ccccc1)CC2 (stereo not given)	3	nt	nt	nt	nt	nt
COc1ccc(C(CC(=O)c2ccc(C)cc2)C(C#N)C#N)cc1OC (stereo not given)	-11	7	54*	-7	-2	30*
COc1ccc(/C=C\c2nc(=O)c3ccccc3o2)cc1	10	nt	2	26	2	nt
CCOC(=O)CC[C@H]1CC[C@]2(CCCN(C(=O)C(C)(C)C)C2)O1	1	nt	nt	nt	nt	nt
CC(NC(=O)/C(C#N)=C/c1ccc([N+](=O)[O-])o1)c1ccccc1 (stereo not given)	6	100	47*	19	4	>38
O=C(Nc1ccc(F)cc1)N[C@@H]1C[C@@H]2O[C@H](CO)CC[C@@H]2O[C@@H]1CCc1ccc(C2=CCCC2)cc1	5	nt	nt	nt	nt	nt
Cc1ccc(Nc2cc(C)nn2-c2nc(C)cc(=O)[nH]2)cc1	nt	92	39*	5	-1	>38
CCOC(=O)c1cc2cc3ccccc3cc2[nH]1	-8	10	44*	2	18	>38
Fc1ccc(F)c(Cn2ccc3ccc(-c4ccc5ccn(Cc6cc(F)ccc6F)c5c4)cc32)c1	-5	nt	nt	nt	nt	nt
CCSc1cc(C2C(C#N)=C(N)Oc3n[nH]c(C)c32)c(C)o1 (stereo not given)	8	-1	77*	-4	3	15*
O=[N+]([O-])c1cc(Br)c(Nc2ccccc2)c([N+](=O)[O-])c1	7	100	64*	6	0	20*
CC(=O)NC1=NN(c2ccccc2)C(=O)C1	-1	-4	82*	10	2	36*
COc1cc(CC(=O)N2CCc3ccccc32)cc(OC)c1OC	-2	3	-4	3	-2	nt
COc1ccc(OCc2cc(C(=O)N3CCCC(OC)C3)no2)c2ccccc12 (stereo not given)	2	0	35*	-8	-1	30*
O=C1C(Nc2ccc(O)cc2)=C/C(=N/S(=O)(=O)c2cccs2)c2ccccc21	108*	nt	96*	3	-2	0.19*
SMILES	CCHF vOTU inh	Mtb bLac sens	RecA intein inh	GDH-TPI inh	Mtb FBA inh	GFP chromophore
CC(=O)N1N=C(c2cccs2)CC1c1cccs1 (stereo not given)	1	2	0	1	6	nt
CCOc1ccc2nc(NCCNC(=O)C3CC3)c(C)cc2c1	-30	-11	1	13	21	nt
NC(=O)N/N=C\c1cc(Br)ccc1O	-5	1	-12	7	2	nt
CCCCCCCCNS(=O)(=O)CC1NCc2cc(OC)ccc21 (stereo not given)	15	nt	nt	nt	nt	nt
CN(N)C(=S)Nc1ccc(Cl)cc1	13	-5	31*	7	0	>38
Cc1cc(C(=O)c2ccc(C(C)(C)C)cc2)c(NC(=O)CCl)s1	5	99	67*	5	-1	34*
CCCn1c(=O)[nH]c(=O)c2c1nc(-c1ccccc1OC(F)F)n2CCOC	-11	-21	0	8	14	nt
COc1cccc(C(C[N+](=O)[O-])c2c(C)[nH]n(-c3ccccc3)c2=O)c1 (stereo not given)	17	100	96*	11	4	27*
O=C(NCCc1c[nH]c2ccccc12)OCc1cn(Cc2ccc(F)c(F)c2)nn1	-6	nt	nt	nt	nt	nt
Cc1ccc(-n2c(SCC(=O)c3c(N)n(C4CC4)c(=O)[nH]c3=O)nnc2N2CCOCC2)cc1	13	nt	nt	-1	0	nt
Oc1c(C(c2ccccn2)N2CCCCC2)cc(Cl)c2cccnc12 (stereo not given)	2	27	10	12	-5	nt
COC(=O)C1=C(C)N(Cc2ccc(C(F)(F)F)cc2)C(=NCc2ccc3c(c2)OCO3)NC1c1ccccc1 (stereo not given)	28	nt	nt	nt	nt	nt
O=C(Nc1c(-c2ccc(F)cc2)nc2ncccn12)c1ccccc1	-16	nt	nt	nt	nt	nt
CCc1nc(SCCO)c2oc3ccccc3c2n1	9	3	2	9	1	nt
CN1CCN(C2=C(Cl)C(=O)N(c3ccc(Cl)c(Cl)c3)C2=O)CC1	nt	75	68*	10	1	2.3*
O=C1C=C(Nc2ccc(O)cc2)C(=O)c2ccccc21	12	7	73*	15	-3	3.6*
COc1cc(C(c2c(C)[nH][nH]c2=O)c2c(C)[nH][nH]c2=O)cc(OC)c1OC	-3	-5	96*	-1	-3	0.51*
C/C(CC(=O)Nc1cc(C)ccn1)=N\NC(=O)COc1cccc(C)c1	nt	nt	94*	nt	nt	7*
Cc1cc(C)nc(N2N=C(C(C)(C)C)CC2=O)n1	21	30	40*	4	1	34*
c1ccc(-c2ccc(C3CCCN3)cc2)cc1 (stereo not given)	7	2	90*	1	3	>38
CN(C)Cc1ccccc1	-3	nt	nt	nt	nt	nt
COC1=C[C@H](C(=O)N[C@H]2CCCC[C@@H]2NC(C)=O)[C@H](C)[C@@H](c2ccccc2)CC1=O	5	nt	nt	nt	nt	nt
O=C1C=Cc2ccccc2C1=O	nt	7	39*	nt	nt	9.1*
CCOc1ccc(Nc2oc(-c3cccc(Cl)c3)nc2C#N)cc1	-4	72	2	10	0	nt

Assay outcomes: PubChem, several laboratories
